Compound activity deposited in PubChem BioAssay by National Center for Advancing Translational Sciences (NCATS).
HCV inh: blocks hepatitis C virus; Potency, µM (series often up to 41.8 µM), most hits filed as inhibitors; 3.4% of 340,000 active; Huh7.5.1 HCVcc-Cre infection, luciferase reporter, 44 h; active = well fitted inhibition curve with a large enough effect; inconclusive = small, poorly fitted or top-dose-only effect, or another doubt; inactive = no such curve, though single readings can be large or run the other way
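Infectious HCVcc-Cre (~0.5 moi) was added to cells just after compound, with cells seeded 4 h earlier at 1,000 per well. Luciferase activity after 44 h culture reported infection; substrate was incubated 15 min at room temperature before reading.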
VACV mCherry inh: vaccinia inhibition (mCherry reporter). Vaccinia virus mCherry reporter infection, fluorescence. Potency, µM (top dose mostly 36.5 µM), most hits filed as inhibitors. 0.63% of 310,000 active; calls by dose curve; tested in A549 cells; also: nearly all actives have a fitted effect of over 35% in size
Vaccinia Venus: inhibitors of vaccinia virus (Venus reporter); Potency, µM (titrated, usually from 36.5 µM), actives largely listed as inhibitors; Vaccinia virus Venus reporter expression, fluorescence; 0.46% of 330,000 active; AID 720580; calls by dose curve; tested in A549 cells; also: nearly all actives have a fitted effect of over 30% in size
Numbers stand for hits; . = inactive; ? = inconclusive; / = no result given. An excerpt weighted towards active compounds, which were near 3.3% of everything screened.

SMILES | HCV inh | VACV mCherry inh | Vaccinia Venus
COc1ccccc1NC(=S)N1CCN(C/C=C/c2ccccc2)CC1 | . | . | .
NS(=O)(=O)c1ccc(CCNC(=O)c2ccc3nc(Cc4ccccc4)oc3c2)cc1 | / | . | .
OC(CCCN1CCCCC1)(c1ccccc1)c1ccc(C(F)(F)F)cc1 (stereo not drawn) | 11.2µM | ? | .
Cc1noc(C)c1COc1ccccc1C(=O)N1CCN(S(=O)(=O)c2ccccc2F)CC1 | . | . | ?
Cc1onc(-c2c(Cl)cccc2Cl)c1C(=O)NC1CCCCC1 | 13µM | . | .
O=C(c1cccs1)c1cn(CCOc2ccccc2Cl)c2ccccc12 | / | . | .
COc1cc2c(cc1NC(=O)CC1SC(N3CCCC3)=NC1=O)oc1ccccc12 (stereo not drawn) | 11µM | ? | ?
COc1cc2c3cc1Oc1c(OC)c(OC)cc4c1[C@H](Cc1ccc(cc1)Oc1cc(ccc1O)C[C@H]3N(C)CC2)N(C)CC4 | 11µM | ? | ?
Cc1onc(-c2c(Cl)cccc2Cl)c1C(=O)N/N=C(\N)COc1ccc(Cl)cc1 | 2.8µM | / | /
COc1cc(CN2CCC3(CCC(CNC(=O)c4ccccc4)O3)CC2)cc(OC)c1 (stereo not drawn) | / | . | .
COc1cccc(-c2oc3c(c2C#CCCO)C(O)CCC3)c1 (stereo not drawn) | / | . | .
CCNC(=O)COC(=O)C1C(C(=O)OCC)=C(C)NC(C)=C1C(=O)OCC | . | / | /
CCOC(=O)c1c(-c2ccccc2)oc2ccc(NS(=O)(=O)c3ccc(C(C)C)cc3)cc12 | / | . | .
CC(C)N1C(=O)S/C(=C/c2cccnc2)C1=O | . | / | /
S=C(NC1CCCCC1)N1CCN(C/C=C/c2ccccc2)CC1 | 8.9µM | . | .
CCN(CC)S(=O)(=O)c1cccc(C(=O)N/N=C/c2ccc(N3CCOCC3)cc2)c1 | . | . | .
Cc1ccc2c(c1)c1c(n2CC(O)Cn2c(C)nc3ccccc32)CCCC1 (stereo not drawn) | . | . | ?
CC(=O)c1ccc(OCc2cc(C(=O)N(C)Cc3nc4c(C)cccc4[nH]3)no2)cc1 | . | . | .
COc1cc2ccccc2cc1C(=O)OCC(=O)Nc1ccc(Br)cc1 | / | . | .
O=C(NCc1ccccc1)c1ccc(N2CCC3(CC2)CC(c2ccc(Cl)cc2)=NO3)c([N+](=O)[O-])c1 | 4.47µM | . | .
COC(=O)C1=C(c2ccccc2OCc2ccccc2)C[C@@H]2CC[C@H]1N2C(=O)NCc1ccc(C(F)(F)F)cc1 | 10µM | . | ?
CCCCNS(=O)(=O)c1ccc(OCC(=O)N2CCN(Cc3ccc4c(c3)OCO4)CC2)cc1 | 3.2µM | / | /
Cc1ccccc1Nc1cc(C(=O)NCc2cccs2)c2ccccc2n1 | / | . | .
Cc1nn(-c2cc(N3CCCCCC3)ccc2[N+](=O)[O-])c(=O)c2ccccc12 | 13µM | / | /
COC(=O)c1ccc(C)c(NC(=O)c2ccc(CN3CCc4ccccc4C3)cc2)c1 | . | / | /
SMILES | HCV inh | VACV mCherry inh | Vaccinia Venus
Cc1onc(-c2c(Cl)cccc2Cl)c1C(=O)NC1C(=O)N2C1SC(C)(C)C2C(=O)O (stereo not drawn) | . | . | .
COc1ccc(NC(=O)CCCCCN2C(=O)CCC2=O)cc1Cl | / | . | .
O=C(NCc1ccncc1)c1csc([C@@H]2C[C@H](O)[C@@H](CO)O2)n1 | / | . | .
Cc1ccc(N(C)S(=O)(=O)c2cccc(C(=O)Nc3ccc(N4CCOCC4)cc3)c2)cc1 | 6.31µM | / | /
CC1Cc2cc(S(=O)(=O)N3CCC(C(=O)Nc4ccccn4)CC3)ccc2N1C(=O)C1CCC1 (stereo not drawn) | 7.94µM | . | .
CCN1CCCC1CNC(=O)c1cnn(-c2nccc(-c3ccco3)n2)c1C1CC1 (stereo not drawn) | / | . | .
CCc1ccccc1NC(=S)N1CCN(c2ccccn2)CC1 | . | . | .
N#C/C(=C\c1ccccc1[N+](=O)[O-])c1nc(C2CC2)cs1 | . | . | .
CN(C)c1cccc(C(=O)NCC2Cc3cccc(-c4cncnc4)c3O2)c1 (stereo not drawn) | / | . | .
CCOC(=O)[C@]12CCCC=C1N(Cc1ccco1)C(=O)[C@H](CC(=O)NCCCN1CCCC1=O)C2 | / | . | .
Cc1ccccc1N=C1NC(=O)/C(=C/c2cccn2C)S1 | . | / | /
CN(c1ccc(F)cc1)S(=O)(=O)c1ccc(Cl)c(C(=O)NCC2CCCO2)c1 (stereo not drawn) | . | . | .
COC(=O)C1=C(c2ccccc2OCc2ccccc2)C[C@@H]2CC[C@H]1N2C(=O)NCc1cccc(C(F)(F)F)c1 | ? | . | ?
CCOC(=O)c1scc(-c2ccccc2)c1S(=O)(=O)Nc1ccccc1OC | / | . | .
CCN(CC)S(=O)(=O)c1cccc(C(=O)/C=C2/N(C)c3ccccc3C2(C)C)c1 | 10µM | . | .
CC(C)[C@H](NC(=O)c1ccc(C(C)(C)C)cc1)C(=O)N1CCN(Cc2ccc3c(c2)OCO3)CC1 | 11µM | . | .
COC(=O)C1=C(c2cccc(OCc3ccccc3)c2)C[C@@H]2CC[C@H]1N2C(=O)NCc1ccc(C(F)(F)F)cc1 | 10µM | . | ?
CCOC(=O)CNC(=O)Nc1cc(C(=O)NCc2ccc(C(C)C)cc2)ccc1N1CCCC1 | / | . | .
CCc1sc(-c2cc3cccc(OC)c3oc2=O)nc1-c1ccccc1 | / | . | .
O=C(NC1CC2CCCC(C1)N2C(=O)Nc1ccccc1)C1CC1 (stereo not drawn) | . | . | .
O=[N+]([O-])c1ccc(Cl)cc1N1CCCC1 | . | . | .
c1ccc2nc3c(cc2c1)CCCC3 | / | . | .
CC(C)N1CCN(C(=O)c2cnn(-c3nccc(-c4ccc5c(c4)OCO5)n3)c2-c2ccco2)CC1 | / | ? | .
Cc1cccc(Oc2sc(C(=O)c3ccccc3)c(N)c2C#N)c1 | 10µM | / | ?
COc1ccc(N=c2nc(-c3ccccc3)n(-c3ccc(C)cc3)s2)cc1 | / | 11.2µM | ?
SMILES | HCV inh | VACV mCherry inh | Vaccinia Venus
Cc1ccc(NC(=O)c2cc3ccccc3oc2=N)cc1 | . | / | /
CS(=O)(=O)N(CCc1ccccc1)CC(=O)N1CCN(Cc2ccc3c(c2)OCO3)CC1 | . | / | /
Cc1ccc2cccc(NC(=O)c3ccc(-c4ccc(Cl)cc4Cl)o3)c2n1 | / | . | .
CCOc1ccc(CCNC(=O)c2cc(=O)[nH]c3ccc(S(=O)(=O)N(CC)CC)cc23)cc1OCC | ? | . | .
COC(=O)C1=C(c2ccc(OCc3ccccc3)cc2)C[C@@H]2CC[C@H]1N2C(=O)NCCCc1ccccc1 | 6.3µM | . | ?
Cc1onc(-c2c(Cl)cccc2Cl)c1C(=O)c1c[nH]c(C(=O)NCC2CCCO2)c1 (stereo not drawn) | 11µM | . | .
CN(C(=O)CSc1nnc(C2CC2)n1C1CC1)C1(C#N)CCCCC1 | . | . | .
Cc1nc2ccccc2c2c1CC(C)S2 (stereo not drawn) | ? | . | .
CN(CC(=O)Nc1cccc(Cl)c1)S(=O)(=O)c1ccc2[nH]c3c(c2c1)CCCC3 | / | . | .
Cc1ccc(NC(=O)C2CCCN(S(=O)(=O)c3cccc4cccnc34)C2)c(C)c1 (stereo not drawn) | / | . | .
CC(=O)c1ccc2noc(-c3cccc(F)c3)c2c1 | 2.24µM | . | .
Cc1ccc(NC(=S)N2CCN(Cc3ccc4c(c3)OCO4)CC2)c(C)c1 | . | . | .
Cc1cccc(N=C2NN=C(c3ccccc3F)CS2)c1C | ? | ? | .
CCn1c2ccccc2c2cc(NC(=O)c3cc(OC)cc(OC)c3)ccc21 | ? | . | ?
Brc1cc(Br)c2nc3c(cc2c1)CCC3 | 10µM | / | /
CC(C)CNc1ncnc2nc[nH]c12 | / | . | .
CC[N+]1(CC(=O)c2ccc(OC)cc2)CCCCC1 | / | . | .
Cc1cc(OCC(=O)Nc2nc3c(s2)CCCC3)cc(C)c1Cl | / | . | .
O=[N+]([O-])c1ccc(N2CCNCC2)cc1N1CCCCC1 | 10µM | / | /
CN1/C(=C/C(=O)C2CC2)C(C)(C)c2ccccc21 | . | . | .
